Activity calls are given as the source filed them.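 Rule for the calls: active = curve showing a falling signal whose half-maximal concentration is at most twice the top valid dose; inconclusive = flat curve with a moderate drop, or an unreliable fit; inactive = the rest.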
Assay: miR-21 levels after miR-122 inhibitor treatment, dose response, selectivity assay for miR-122 inhibitor project, cell-based, Huh7, RT-qPCR, dry powder (AID 687038)
Conditions: Huh7 miR-21 levels, qRT-PCR, 48 h; series mostly up to 35 µM

outcome, inactive:
CCn1cc(C(=O)O)c(=O)c2cc(F)c(N3CCNCC3)nc21
O=C(NCCC1=CCCCC1)c1ccc2c(c1)sc1nc(-c3ccccc3)cn12
COc1cccc(-c2ccc3c(c2)O[C@H](CN(C)C(=O)C2CCOCC2)[C@H](C)CN([C@@H](C)CO)S3(=O)=O)c1
O=C(NCc1ccccc1Cl)c1ccc(CNc2c(NC3CCCCC3)c(=O)c2=O)cc1
COc1cccc(C(=O)Nc2ccc3c(c2)C(=O)N(C)C[C@@H](OC)[C@@H](C)CN[C@@H](C)CO3)c1
CO[C@@H]1CN(C)C(=O)c2cc(NC(=O)c3ccc4c(c3)OCO4)ccc2OC[C@H](C)NC[C@@H]1C
O=C(c1ccc(CN2CCOCC2)cc1)N1CCc2ccccc21
CN(C)CCN1C(=O)c2cccc3cc(N)cc(c23)C1=O
CN1C(=O)c2cc(NC(=O)c3cccc(F)c3)ccc2OC[C@H]2O[C@@H](CC(=O)O)CC[C@H]21
C[C@H]1CN([C@@H](C)CO)S(=O)(=O)c2ccc(C#Cc3ccncc3)cc2O[C@H]1CN(C)C(=O)C1CCOCC1
Cc1cc(C(C)(C)C)cc(S(=O)(=O)NCCc2ccncc2)c1C
O=C(CNCCC1=CCCCC1)Nc1ccccc1N1CCCCCC1
COCC(=O)N(C)C[C@H]1Oc2cc(C#Cc3cccnc3)ccc2S(=O)(=O)N([C@H](C)CO)C[C@H]1C
CN1C(=O)c2cc(NC(=O)c3cccc(F)c3)ccc2OC[C@@H]2O[C@@H](CC(=O)O)CC[C@H]21
C[C@@H]1CN([C@@H](C)CO)S(=O)(=O)c2ccc(C#Cc3ccncc3)cc2O[C@@H]1CN(C)C(=O)C1CCOCC1
Cn1c(=O)c(=O)n(C)c2cc(S(=O)(=O)N3CCOCC3)ccc21
CN(C)CCCOc1nn(Cc2ccccc2)c2ccccc12
CN1C(=O)c2cc(NC(=O)c3cccc(F)c3)ccc2OC[C@@H]2O[C@H](CC(=O)O)CC[C@H]21
CCCC#Cc1ccc2c(c1)O[C@H](CN(C)C(=O)COC)[C@H](C)CN([C@@H](C)CO)S2(=O)=O
CN(CC(=O)Nc1cccc(Cl)c1)S(=O)(=O)c1ccc2c(c1)n(C)c(=O)c(=O)n2C
Nc1ccc(Oc2ccc(Br)cc2)cc1
CCCC#Cc1ccc2c(c1)O[C@H](CN(C)C(=O)c1ccncc1)[C@H](C)CN([C@@H](C)CO)S2(=O)=O
C[C@@H]1CN([C@H](C)CO)S(=O)(=O)c2ccc(/C=C/c3ccccc3)cc2O[C@@H]1CN(C)C(=O)c1cccnc1
Cc1cccc(NC(=O)Nc2ccc3c(c2)C(=O)N(C)[C@@H]2CC[C@H](CC(=O)NCc4ccccc4Cl)O[C@H]2CO3)c1
O=C(CN=C1NS(=O)(=O)c2ccccc21)Nc1ccccc1N1CCCCCC1
CNC[C@@H]1Oc2cc(C#CC3CCCCC3)ccc2S(=O)(=O)N([C@@H](C)CO)C[C@@H]1C
COCC(=O)N(C)C[C@H]1Oc2cc(-c3ccccc3F)ccc2S(=O)(=O)N([C@@H](C)CO)C[C@H]1C
O=C(c1ccc(CNc2c(NC3CCCCC3)c(=O)c2=O)cc1)N1CCc2ccccc21
C[C@H]1CN([C@@H](C)CO)C(=O)c2cc(-c3ccc(C#N)cc3)cnc2O[C@H]1CN(C)C(=O)c1ccccc1
CN1C(=O)c2cc(NC(=O)c3cccc(F)c3)ccc2OC[C@H]2O[C@@H](CC(=O)O)CC[C@@H]21
COc1ccc(-c2cnc3c(c2)C(=O)N([C@@H](C)CO)C[C@H](C)[C@H](CN(C)S(=O)(=O)c2ccc(OC)cc2)O3)cc1
C/C=C/c1cnc2c(c1)C(=O)N([C@@H](C)CO)C[C@H](C)[C@H](CN(C)S(=O)(=O)c1ccc(OC)cc1)O2
